Measured values as given in PubChem BioAssay AID1159580 (chemical genetic matrix, 2015).
Screen size: about 5,500 compounds; about 2,000 (36%) were called active. Another 18% or so got no clear call; they are omitted. Cut-off read from the data, not from the text of the source: active = normalized growth mostly below about 0.91 (no sharp cut-off); inconclusive = no clear call, values can overlap the other calls; inactive = mostly above about 0.92. Some of the results follow.

Experiment: chemical genetic growth profiling, strain panel (AID 1159580);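 note: tested at 20 µM; growth read once vehicle control cultures reached saturation at 30 °C; 1 = growth at the plate median or of vehicle wells; lower values mean less growth of the strain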
Settings: S. cerevisiae deletion strains, growth OD

Measured: normalized growth

N[C@@H](Cc1cnc[nH]1)C(=O)O
inactive: locus YAL013W, strain DEP1, stronger effect = lower value 0.963 | locus YAL040C, strain CLN3, stronger effect = lower value 0.939 | locus YCL061C, strain MRC1 (second series), stronger effect = lower value 0.987 | locus YDR363W, strain ESC2, stronger effect = lower value 0.979 | locus YER002W, strain NOP16, stronger effect = lower value 0.991 | locus YMR307W, strain GAS1, stronger effect = lower value 0.986 | locus YNL128W, strain TEP1, stronger effect = lower value 0.978 | locus YNL153C, strain GIM3, stronger effect = lower value 1.01 | locus YNL175C, strain NOP13, stronger effect = lower value 0.989 | locus YNL197C, strain WHI3, stronger effect = lower value 0.988 | locus YNL224C, strain SQS1, stronger effect = lower value 0.996 | locus YOR083W, strain WHI5 (second series), stronger effect = lower value 1.03
